Assays:
Experiment in all cases: log2 ratio of Biotin-Ahx-Ub-VS probe labelling (fragment/DMSO); higher = less target engagement (more negative = stronger competition), active = hit call of the paper (q ≤ 0.05, log2 ratio ≤ -1)
Settings in all cases: compound concentration: 200 uM; treatment time: 3 h
USP9X = USP9X (UniProt Q93008)
Outline: (§1)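 HEK293T lysate, 495 µg per sample in Tris/CHAPS/IGEPAL buffer with protease inhibitors, was treated in triplicate with fragment at 200 µM or vehicle for 3 h and then with Biotin-Ahx-Ub-VS at 0.5 µM final for 1 h. Labelled DUBs were NeutrAvidin-enriched, digested with LysC and trypsin, and run by diaPASEF LC-MS/MS. Spectronaut label-free quantities were global-median-normalised, and values are average log2 fragment/vehicle ratios by unpaired t-test on proteins with ≥2 unique peptides.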

UniProt O00487 = target: UniProt O00487
Outline: as §1

UniProt O00507 = target: UniProt O00507
Outline: as §1

UniProt P51784 = target: UniProt P51784
Outline: as §1

UniProt Q5T2D3 = target: T1, UniProt Q5T2D3
T1 sequence (whole entry): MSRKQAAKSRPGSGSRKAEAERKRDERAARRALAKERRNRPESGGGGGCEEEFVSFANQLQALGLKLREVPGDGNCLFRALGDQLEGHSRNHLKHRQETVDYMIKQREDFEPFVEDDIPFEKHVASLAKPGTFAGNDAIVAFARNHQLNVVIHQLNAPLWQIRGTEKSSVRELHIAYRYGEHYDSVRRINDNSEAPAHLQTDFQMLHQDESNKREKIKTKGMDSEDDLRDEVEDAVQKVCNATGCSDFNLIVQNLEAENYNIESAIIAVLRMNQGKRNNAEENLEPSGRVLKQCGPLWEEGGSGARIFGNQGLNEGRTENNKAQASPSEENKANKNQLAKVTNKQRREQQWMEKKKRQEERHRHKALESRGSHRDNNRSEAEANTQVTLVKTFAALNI
Outline: as §1

UniProt Q8TE49 = target: T2, UniProt Q8TE49
T2 sequence (whole entry): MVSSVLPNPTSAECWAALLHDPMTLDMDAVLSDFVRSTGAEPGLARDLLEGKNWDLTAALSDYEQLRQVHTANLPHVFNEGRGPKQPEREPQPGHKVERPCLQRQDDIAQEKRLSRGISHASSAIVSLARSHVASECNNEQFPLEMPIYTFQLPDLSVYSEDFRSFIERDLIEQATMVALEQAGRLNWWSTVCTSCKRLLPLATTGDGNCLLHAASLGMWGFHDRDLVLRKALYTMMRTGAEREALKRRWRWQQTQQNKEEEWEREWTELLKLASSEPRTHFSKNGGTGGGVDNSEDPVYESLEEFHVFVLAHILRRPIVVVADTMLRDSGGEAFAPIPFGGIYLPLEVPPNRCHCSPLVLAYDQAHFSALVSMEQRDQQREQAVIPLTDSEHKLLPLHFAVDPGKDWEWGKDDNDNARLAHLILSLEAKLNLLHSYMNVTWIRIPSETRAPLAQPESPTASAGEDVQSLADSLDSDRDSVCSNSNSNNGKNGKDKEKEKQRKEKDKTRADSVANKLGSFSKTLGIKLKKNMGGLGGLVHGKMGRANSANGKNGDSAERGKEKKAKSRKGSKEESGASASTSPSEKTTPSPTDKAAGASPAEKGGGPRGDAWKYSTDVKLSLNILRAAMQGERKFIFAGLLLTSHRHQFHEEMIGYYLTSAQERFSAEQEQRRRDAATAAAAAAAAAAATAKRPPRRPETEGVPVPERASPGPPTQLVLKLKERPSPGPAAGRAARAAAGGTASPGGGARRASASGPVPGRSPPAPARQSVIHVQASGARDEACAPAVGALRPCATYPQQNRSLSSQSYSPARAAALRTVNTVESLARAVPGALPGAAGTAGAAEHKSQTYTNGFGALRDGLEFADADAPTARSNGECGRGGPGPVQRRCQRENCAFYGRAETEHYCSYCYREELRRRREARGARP
Outline: as §1

UniProt Q9P2H5 = target: T3, UniProt Q9P2H5
T3 sequence (whole entry): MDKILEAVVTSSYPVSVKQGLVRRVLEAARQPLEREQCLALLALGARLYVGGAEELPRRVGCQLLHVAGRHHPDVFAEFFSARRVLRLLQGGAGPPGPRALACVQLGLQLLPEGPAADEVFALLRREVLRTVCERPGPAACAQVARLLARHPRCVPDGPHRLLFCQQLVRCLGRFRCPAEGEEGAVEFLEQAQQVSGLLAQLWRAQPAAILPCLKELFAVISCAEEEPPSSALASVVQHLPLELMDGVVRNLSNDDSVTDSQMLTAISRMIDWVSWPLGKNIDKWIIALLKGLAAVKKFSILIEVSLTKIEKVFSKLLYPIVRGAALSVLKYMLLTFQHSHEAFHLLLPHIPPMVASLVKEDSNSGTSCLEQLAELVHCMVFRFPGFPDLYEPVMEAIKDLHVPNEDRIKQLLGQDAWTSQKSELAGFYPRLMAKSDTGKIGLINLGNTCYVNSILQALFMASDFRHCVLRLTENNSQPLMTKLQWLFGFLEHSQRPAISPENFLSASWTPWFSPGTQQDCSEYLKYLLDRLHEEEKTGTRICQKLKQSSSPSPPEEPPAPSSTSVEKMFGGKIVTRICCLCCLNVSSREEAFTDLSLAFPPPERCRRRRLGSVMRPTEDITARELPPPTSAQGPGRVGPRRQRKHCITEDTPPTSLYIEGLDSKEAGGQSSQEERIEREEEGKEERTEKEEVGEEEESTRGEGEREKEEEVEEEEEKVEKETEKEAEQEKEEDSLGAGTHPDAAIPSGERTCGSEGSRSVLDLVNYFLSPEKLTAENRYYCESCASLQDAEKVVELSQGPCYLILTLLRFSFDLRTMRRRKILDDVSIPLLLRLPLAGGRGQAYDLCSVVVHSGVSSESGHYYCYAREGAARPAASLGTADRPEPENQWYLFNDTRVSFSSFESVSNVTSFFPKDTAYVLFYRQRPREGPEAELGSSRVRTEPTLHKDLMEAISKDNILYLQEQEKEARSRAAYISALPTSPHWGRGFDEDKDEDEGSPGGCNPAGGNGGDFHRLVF
Outline: as §1

UniProt Q9UGI0 = target: T4, UniProt Q9UGI0
T4 sequence (whole entry): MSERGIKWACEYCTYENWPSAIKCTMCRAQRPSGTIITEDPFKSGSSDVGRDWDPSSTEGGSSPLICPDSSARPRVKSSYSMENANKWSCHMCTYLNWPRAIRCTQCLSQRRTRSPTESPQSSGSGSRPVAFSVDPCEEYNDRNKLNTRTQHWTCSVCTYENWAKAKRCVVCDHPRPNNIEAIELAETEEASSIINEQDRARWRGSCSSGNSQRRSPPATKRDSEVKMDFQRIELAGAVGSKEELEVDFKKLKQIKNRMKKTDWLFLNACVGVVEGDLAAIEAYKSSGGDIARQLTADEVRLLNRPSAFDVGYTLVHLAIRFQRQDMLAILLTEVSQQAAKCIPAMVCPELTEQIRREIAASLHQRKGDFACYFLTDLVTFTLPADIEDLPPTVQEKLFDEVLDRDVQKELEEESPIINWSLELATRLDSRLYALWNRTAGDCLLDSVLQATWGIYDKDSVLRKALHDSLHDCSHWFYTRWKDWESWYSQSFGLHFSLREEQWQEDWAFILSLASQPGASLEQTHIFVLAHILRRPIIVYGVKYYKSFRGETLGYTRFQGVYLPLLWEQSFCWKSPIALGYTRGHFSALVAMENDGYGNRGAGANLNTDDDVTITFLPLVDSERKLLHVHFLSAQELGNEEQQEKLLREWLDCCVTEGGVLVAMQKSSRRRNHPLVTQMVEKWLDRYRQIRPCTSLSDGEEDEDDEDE
Outline: as §1

YOD1 = target: T5, YOD1 (UniProt Q5VVQ6)
T5 sequence (whole entry): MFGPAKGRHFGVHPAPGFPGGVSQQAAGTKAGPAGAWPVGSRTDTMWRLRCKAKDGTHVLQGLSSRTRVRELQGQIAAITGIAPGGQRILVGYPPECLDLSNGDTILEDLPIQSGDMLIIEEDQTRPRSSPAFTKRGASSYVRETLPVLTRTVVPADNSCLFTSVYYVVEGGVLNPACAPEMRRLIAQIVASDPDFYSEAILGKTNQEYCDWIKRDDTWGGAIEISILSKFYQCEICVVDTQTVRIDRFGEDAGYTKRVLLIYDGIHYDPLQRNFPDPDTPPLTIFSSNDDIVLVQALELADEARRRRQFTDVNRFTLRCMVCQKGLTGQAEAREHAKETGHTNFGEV
Outline: as §1

Measured: log2 ratio of Biotin-Ahx-Ub-VS probe labelling

UniProt O00507, sequence (O00507 whole entry): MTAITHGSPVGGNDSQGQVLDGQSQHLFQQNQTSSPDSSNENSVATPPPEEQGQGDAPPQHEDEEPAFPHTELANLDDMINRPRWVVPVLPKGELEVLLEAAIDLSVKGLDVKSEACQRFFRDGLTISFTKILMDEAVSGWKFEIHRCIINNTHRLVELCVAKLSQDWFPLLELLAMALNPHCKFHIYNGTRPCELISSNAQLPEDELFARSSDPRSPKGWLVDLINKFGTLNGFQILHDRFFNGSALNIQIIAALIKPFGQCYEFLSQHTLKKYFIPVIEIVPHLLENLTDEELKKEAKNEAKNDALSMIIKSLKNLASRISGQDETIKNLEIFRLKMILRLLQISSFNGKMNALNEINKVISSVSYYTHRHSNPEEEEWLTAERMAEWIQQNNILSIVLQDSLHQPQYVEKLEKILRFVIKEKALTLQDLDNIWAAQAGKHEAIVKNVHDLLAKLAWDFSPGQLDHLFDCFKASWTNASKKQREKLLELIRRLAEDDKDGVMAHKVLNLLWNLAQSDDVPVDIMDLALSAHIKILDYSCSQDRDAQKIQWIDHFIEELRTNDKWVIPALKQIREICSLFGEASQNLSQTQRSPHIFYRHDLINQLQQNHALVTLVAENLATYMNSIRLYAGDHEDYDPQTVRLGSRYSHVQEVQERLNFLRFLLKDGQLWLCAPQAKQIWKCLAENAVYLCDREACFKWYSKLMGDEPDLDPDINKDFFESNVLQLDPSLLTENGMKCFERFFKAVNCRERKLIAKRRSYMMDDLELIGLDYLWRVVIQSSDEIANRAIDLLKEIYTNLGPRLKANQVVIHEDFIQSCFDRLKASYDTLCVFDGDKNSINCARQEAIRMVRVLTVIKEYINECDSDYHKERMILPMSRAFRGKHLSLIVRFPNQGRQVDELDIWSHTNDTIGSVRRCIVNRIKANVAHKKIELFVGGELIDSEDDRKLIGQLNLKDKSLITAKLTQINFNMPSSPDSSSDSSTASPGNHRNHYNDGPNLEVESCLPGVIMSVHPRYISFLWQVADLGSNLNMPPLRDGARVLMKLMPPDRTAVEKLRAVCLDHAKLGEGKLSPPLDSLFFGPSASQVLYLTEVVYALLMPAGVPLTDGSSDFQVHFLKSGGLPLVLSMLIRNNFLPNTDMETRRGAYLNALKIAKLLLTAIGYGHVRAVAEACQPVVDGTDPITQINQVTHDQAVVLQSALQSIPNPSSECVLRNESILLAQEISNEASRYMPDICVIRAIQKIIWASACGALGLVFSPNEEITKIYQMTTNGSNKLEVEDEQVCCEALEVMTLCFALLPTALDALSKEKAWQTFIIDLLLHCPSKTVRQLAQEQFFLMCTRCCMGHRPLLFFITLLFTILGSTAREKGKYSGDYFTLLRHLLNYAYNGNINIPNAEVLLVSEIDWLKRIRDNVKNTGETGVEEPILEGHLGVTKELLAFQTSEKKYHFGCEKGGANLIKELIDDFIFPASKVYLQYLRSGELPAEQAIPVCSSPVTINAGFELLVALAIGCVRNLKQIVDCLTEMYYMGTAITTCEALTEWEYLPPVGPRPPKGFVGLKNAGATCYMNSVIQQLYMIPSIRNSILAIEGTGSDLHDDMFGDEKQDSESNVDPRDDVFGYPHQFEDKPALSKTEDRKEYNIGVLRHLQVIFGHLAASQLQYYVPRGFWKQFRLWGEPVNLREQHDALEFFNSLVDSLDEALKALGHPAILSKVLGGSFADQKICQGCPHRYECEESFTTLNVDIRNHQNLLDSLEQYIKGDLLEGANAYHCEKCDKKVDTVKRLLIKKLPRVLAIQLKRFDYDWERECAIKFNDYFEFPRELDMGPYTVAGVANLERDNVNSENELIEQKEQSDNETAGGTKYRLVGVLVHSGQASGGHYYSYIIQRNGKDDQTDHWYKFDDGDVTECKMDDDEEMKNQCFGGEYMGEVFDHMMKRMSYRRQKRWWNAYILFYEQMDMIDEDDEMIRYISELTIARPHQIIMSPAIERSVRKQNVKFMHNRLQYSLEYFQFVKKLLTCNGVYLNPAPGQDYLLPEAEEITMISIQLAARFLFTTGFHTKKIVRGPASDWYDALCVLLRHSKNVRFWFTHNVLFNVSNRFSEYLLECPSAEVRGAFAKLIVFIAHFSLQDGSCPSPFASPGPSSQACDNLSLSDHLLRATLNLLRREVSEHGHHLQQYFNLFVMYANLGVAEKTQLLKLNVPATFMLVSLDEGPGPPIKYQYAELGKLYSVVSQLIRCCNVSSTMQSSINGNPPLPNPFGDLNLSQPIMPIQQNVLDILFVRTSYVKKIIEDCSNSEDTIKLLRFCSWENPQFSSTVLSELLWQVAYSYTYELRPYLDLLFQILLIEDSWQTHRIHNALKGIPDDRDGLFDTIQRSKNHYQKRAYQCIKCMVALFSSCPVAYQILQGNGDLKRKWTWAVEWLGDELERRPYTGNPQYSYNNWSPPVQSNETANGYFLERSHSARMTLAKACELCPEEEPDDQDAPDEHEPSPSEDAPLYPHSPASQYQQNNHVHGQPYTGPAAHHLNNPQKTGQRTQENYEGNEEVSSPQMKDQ
UniProt P51784, sequence (P51784 whole entry): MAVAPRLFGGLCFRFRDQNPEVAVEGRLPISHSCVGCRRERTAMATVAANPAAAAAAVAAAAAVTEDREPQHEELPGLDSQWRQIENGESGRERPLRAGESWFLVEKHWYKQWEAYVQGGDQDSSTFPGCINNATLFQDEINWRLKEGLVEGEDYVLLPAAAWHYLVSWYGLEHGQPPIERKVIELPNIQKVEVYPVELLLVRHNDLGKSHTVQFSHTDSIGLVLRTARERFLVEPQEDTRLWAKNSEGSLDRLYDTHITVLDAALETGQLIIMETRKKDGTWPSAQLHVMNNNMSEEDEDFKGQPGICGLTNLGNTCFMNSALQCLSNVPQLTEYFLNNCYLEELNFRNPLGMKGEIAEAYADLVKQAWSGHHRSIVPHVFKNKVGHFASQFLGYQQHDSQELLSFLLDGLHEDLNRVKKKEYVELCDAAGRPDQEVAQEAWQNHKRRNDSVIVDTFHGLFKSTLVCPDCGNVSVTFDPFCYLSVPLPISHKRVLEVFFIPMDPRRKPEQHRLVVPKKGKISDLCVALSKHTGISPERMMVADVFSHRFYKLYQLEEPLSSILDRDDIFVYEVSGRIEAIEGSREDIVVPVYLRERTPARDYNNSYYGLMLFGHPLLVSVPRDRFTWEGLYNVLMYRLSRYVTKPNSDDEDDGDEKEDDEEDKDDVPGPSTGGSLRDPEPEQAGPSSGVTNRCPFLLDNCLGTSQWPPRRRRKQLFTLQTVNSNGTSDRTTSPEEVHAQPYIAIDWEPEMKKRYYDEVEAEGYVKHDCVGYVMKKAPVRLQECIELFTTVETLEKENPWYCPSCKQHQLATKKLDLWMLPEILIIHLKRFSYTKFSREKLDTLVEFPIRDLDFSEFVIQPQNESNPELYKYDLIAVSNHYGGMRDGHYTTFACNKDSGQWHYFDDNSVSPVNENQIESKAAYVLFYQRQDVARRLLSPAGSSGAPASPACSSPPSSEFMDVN
UniProt O00487, sequence (O00487 whole entry): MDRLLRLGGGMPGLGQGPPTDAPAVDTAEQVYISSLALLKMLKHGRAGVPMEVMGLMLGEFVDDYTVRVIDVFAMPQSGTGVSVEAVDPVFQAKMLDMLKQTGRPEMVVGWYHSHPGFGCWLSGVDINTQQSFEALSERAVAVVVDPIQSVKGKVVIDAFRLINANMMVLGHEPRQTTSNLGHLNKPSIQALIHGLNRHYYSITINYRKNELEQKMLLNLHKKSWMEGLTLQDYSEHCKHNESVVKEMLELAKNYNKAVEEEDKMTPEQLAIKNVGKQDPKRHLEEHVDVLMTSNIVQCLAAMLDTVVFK

Cl.Cn1c(CNC(=O)CCl)nc2cccnc21
inactive: USP9X -0.29 | UniProt O00487 -0.167 | UniProt O00507 -0.348 | UniProt P51784 -0.0765 | UniProt Q5T2D3 -0.354 | UniProt Q8TE49 -0.488 | UniProt Q9P2H5 -0.199 | UniProt Q9UGI0 -0.199 | YOD1 -0.334
